Only some compounds are listed: those with a hit (about 20% of all), similar ones and a draw of the others.
HCMV antiviral: qHTS Assay for inhibitors of the human cytomegalovirus (HCMV); HFF cells, HCMV-luciferase reporter, 72 h; active compounds read low; activity change, negative = inhibition, % at 57.5 µM; 410,000 tested, 4.5% active; in the data active = activity change below about -60%; inconclusive = no clear call, values can overlap the other calls; inactive = above about -39%; also: % is scaled to controls: 0 for no effect and ±100 for the full control effect
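Inhibition of viral replication was scored as loss of reporter luminescence in HFFs infected with HCMV-luciferase (MOI 1 PFU/cell) for 72 h; compounds tested at 2 doses, normalized to buffer and Salinomycin controls.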
Pf growth 48h: Primary qHTS for delayed death inhibitors of the malarial parasite plastid, 48 hour incubation | P. falciparum luciferase growth in erythrocytes, 48 h | Potency, µM (series often up to 28.7 µM), for inactives: at the top dose activity change, negative = inhibition, most hits filed as inhibitors | 310,000 tested, 5.9% active | AID 504832, 2011; also: potency is read from the fitted curve at half-maximal effect; % is scaled to controls: 0 for no effect and ±100 for the full control effect
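Firefly luciferase activity from engineered P. falciparum reports growth; inhibitors lower the luminescent signal. Cultures contained 2% hematocrit erythrocytes at 0.1% final parasitemia.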
CHX counter: Cycloheximide Counterscreen for Small Molecule Inhibitors of Shiga Toxin | cell reporter, cycloheximide protein synthesis inhibition counterscreen | AID 2314, 2010 | max response, % | 300,000 tested, 12% active; in the data active = max response mostly above about 13%, no sharp cut-off; inactive = mostly below about 14%; also: read at 38.3 µM for the half of the compounds with a filed dose; 0% is about no effect
Shiga toxin inh: A qHTS for Small Molecule Inhibitors of Shiga Toxin | 290,000 tested, 9.2% active | Vero cells, Shiga toxin protein synthesis inhibition reporter | inhibition, % at 38.7 µM | AID 2315, 2010; in the data active = inhibition mostly above about 28%, no sharp cut-off; inactive = mostly below about 43%; also: 0% is about no effect
Pf growth 96h: Primary qHTS for delayed death inhibitors of the malarial parasite plastid, 96 hour incubation | 320,000 tested, 6.9% active | Potency, µM (titrated, usually from 28.7 µM), for inactives: top-dose activity change, negative = inhibition, most hits filed as inhibitors | P. falciparum luciferase reporter growth, 96 h | AID 504834, 2011; also: potency is read from the fitted curve at half-maximal effect; % is scaled to controls: 0 for no effect and ±100 for the full control effect
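P. falciparum expressing integrated firefly luciferase, in erythrocytes at 2% hematocrit, 0.05% parasitemia, incubated with compounds 96 h at 37 C, 5% CO2. Growth inhibition read as loss of luminescence; two-generation exposure targets delayed-death apicoplast inhibitors.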
The depositor's hits bear a star; i = inactive; ? = inconclusive; . = no result given; ! = not active in a repeat; [ ] = another dose, or the depositor's remark. Unless noted, calls follow the shape of the dose curve; as a rule, active = well fitted inhibition curve with a large enough effect; inconclusive = small, poorly fitted or top-dose-only effect, or another doubt; inactive = no such curve, though single readings can be large or run the other way.

SMILES	HCMV antiviral	Pf growth 48h	CHX counter	Shiga toxin inh	Pf growth 96h
OCCN1CCN(CC(O)COc2ccc(C34CC5CC(CC(C5)C3)C4)cc2)CC1 (stereo not given)	-95.7*	?	7.5	-1.7	11.7µM*
Cc1ccc(NC(=O)C2CCN(C(=O)[C@@H]3Cc4ccccc4CN3)CC2)cc1	-2.6	60.4%	24.4*	63.1*	80.9%
CC(=O)Nc1ccc(-c2csc(N3CCC(C(N)=O)CC3)n2)cc1	.	?	.	.	-4.7%
CCN(CC(=O)NCc1cccs1)C(=O)CCOc1ccccc1C	-96.6*	-5.0%	-2.5	-2.6	9.2%
COc1ccc2oc(-c3cccc(NC(=O)c4sc5c([N+](=O)[O-])cccc5c4Cl)c3)nc2c1	-0.9	.	.	.	.
O=C(NCCCN1CCN(c2ccc(F)cc2)CC1)C1COc2ccccc2C1 (stereo not given)	-18.2	.	.	.	.
O=C(Nc1ccc(NC(=O)c2ccc3c(c2)OCCO3)cc1)c1ccccc1	?	16.0%	8.2	22.5	30.1%
CCCCn1cc(S(=O)(=O)c2cc(C)ccc2C)c(=O)c2cc(F)c(N3CCC(C)CC3)cc21	22.4	.	.	.	.
Cc1ccc(C2=NCC(C)n3c2c2ccc(C(F)(F)F)cc2[n+]3[O-])cc1 (stereo not given)	22.7	.	.	.	.
COc1ccc(CCN(C(=O)c2ccco2)C(C(=O)NC2CCCC2)c2ccncc2)cc1OC (stereo not given)	-4.6	-25.3%	2.9	16.5	26.7%
CNc1ccccc1C(=O)OCC(=O)c1ccc(F)cc1	-26.3	159.2%	80.1*	121.6*	76.6%
CCCCn1cc[n+](C)c1	.	.	-6.3	5.2	.
O=C(c1cc(-c2cccc(Cl)c2)nc2ccccc12)N1CCN(c2ccccn2)CC1	-2.6	?	7.2	-5.4	52.8%
Cc1cc2c(cc(C(=O)OCC(=O)NCc3ccco3)n2C)s1	57.3	33.8%	14.7*	43.7	-8.6%
COCC(=O)N1CCCCN2[C@H](C1)[C@H](c1ccc(C#Cc3ccccc3)cc1)[C@@H]2CO	19.7	.	.	.	.
CSCCC1COC(c2cccs2)=N1 (stereo not given)	-20.4	35.0%	38.8*	65.4*	?
Cc1nnc(SCC(=O)c2cc(C)n(C3CC3)c2C)s1	43.5	-4.2%	81.0*	69.2*	165.3%
COc1cccc(NC(=O)CSc2cc(C)[nH]c(=O)n2)c1	-1.2	.	.	.	.
Cc1cc(C)cc(-n2ccnc2SCC(=O)O)c1	22.5	i	0.9	-5.0	171.6%
COC(=O)[C@H]1[C@H]2C[C@H]3c4[nH]c5ccccc5c4CCN3C[C@H]2CC[C@@H]1O	-39.3	-4.5%	0.4	-5.8	1.51µM*!
CN1/C(=C\C(=S)NC(=O)c2cccc(Br)c2)C(C)(C)c2ccccc21	-95.6*	?	6.3	1.5	11.7µM*
COc1cc(/C=N/NC(=O)c2cccs2)ccc1OCc1ccccc1	15.0	?	28.4*	52.8*	?
CC1C/C(=C/c2ccco2)C(=O)/C(=C/c2ccco2)C1 (stereo not given)	.	50.1%	-1.4	-2.5	8.28µM*
CSc1nsc(N/N=C/c2ccccc2)c1C#N	-39.5	141.8%	30.5*	51.0*	?
CCOc1ncccc1C(=O)OCC(=O)c1ccccc1	-12.5	18.0%	2.2	-4.1	51.2%
SMILES	HCMV antiviral	Pf growth 48h	CHX counter	Shiga toxin inh	Pf growth 96h
COc1ccc(NC(=O)c2csc(Cc3ccccc3)n2)cc1	-22.3	19.3%	43.4*	74.2	.
CCc1c(O)cc2n(c1=O)-c1ccc(Cl)cc1C2(C)C	-18.9	11.7µM*	-0.8	4.5	-26.7%
O=C1CCCN2N=C(SCC(=O)Nc3ccc(Cl)cc3)SC2=N1	-34.5	-13.2%	-2.9	11.3	10.4µM*
c1ccc(C2[C@H]3CN(Cc4cccnc4)[C@H](c4ccccc4)C34CC2(c2ccccc2)C4)cc1 (stereo not given in full)	-6.0	4.15µM*	-5.2	5.1	3.29µM*
CCOC(=O)N1CCN(C(=O)c2ccc(CS(=O)(=O)c3ccccc3OC)o2)CC1	24.0	1.1%	17.8	26.0	?
Cc1ccc(-c2nc3ncccn3c2Nc2ccc3c(c2)OCCO3)o1	22.5	5.2%	27.4*	70.3*	?
Nc1cccnc1Oc1ccccc1F	-12.0	-0.7%	-0.6	-3.7	21.0%
Cc1cccc(Sc2nc(-c3ccccc3)ncc2C(=O)O)c1	-24.5	30.4%	-7.9	-8.1	12.8%
CS(=O)(=O)c1ccc(C(=O)NC(Cc2ccccc2)c2ccccc2)cc1 (stereo not given)	14.7	-2.9%	-0.3	-5.0	19.8%
O=C(Nc1ccc2c(c1)OCCO2)c1cccc2nc3ccccc3nc12	-92.1*	?	1.2	14.0	?
CCOC(=O)c1cnc(Nc2nc3ccccc3o2)nc1CSC(=S)N(CC)CC	-64.2*	?	13.5	2.2	?
Cc1ccc(-c2nnn(CC(=O)N(c3ccccc3)C(C(=O)NCC3CCCO3)c3ccc(F)cc3)n2)o1 (stereo not given)	-11.4	11.7%	1.7	-5.2	-21.6%
COc1ccc(Cc2nnc(SCC(=O)Nc3ccc(N4CCOCC4)cc3)n2C)cc1	8.9	?	7.7	26.5	-0.2%
Cc1cc(C)c(C(=O)Nc2ccc3c(c2)OCCO3)c(C)c1	67.1	.	.	.	.
CCCc1cc(=O)oc2cc(OCC(=O)NCCCN3CCOCC3)c(Cl)cc12	-4.7	6.2%	0.7	-4.0	?
O=C(Cc1ccccc1)N1CCc2[nH]nc(-c3ccccc3)c2C1	-9.1	-2.1%[0.00184 µM]	-3.8	-3.2	3.3%
O=C(NNC(=O)c1ccccc1-c1ccccc1C(=O)O)c1ccccc1	-24.7	16.4%	-2.9	-3.2	4.8%
Cc1ccc(-c2nnn(CC(=O)N(c3ccccc3)C(C(=O)NCC3CCCO3)c3cccs3)n2)o1 (stereo not given)	-33.2	59.0%	-1.8	4.3	10.4µM*
CC(C)c1nn2c(=O)cc(COC(=O)c3ccccc3NC(=O)c3cccc(Cl)c3)nc2s1	-29.9	.	.	.	.
COc1ccccc1S(=O)(=O)Cc1ccc(C(=O)N2CCN(c3ccc(C)cc3)C(C)C2)o1 (stereo not given)	-19.1	11.7µM*	-2.5	-4.5	?
O=C(OCC(=O)N1CCc2ccccc21)c1cccnc1Cl	1.6	96.0%	34.7*	69.3*	94.2%
COc1ccc2cc1Oc1ccc(cc1)C[C@H]1c3c(cc4c(c3Oc3cc5c(cc3OC)CCN(C)[C@@H]5C2)OCO4)CCN1C	-38.2	1.85µM*	1.8	3.1	1.47µM*
CCOc1ccccc1CNCCOC	4.6	-1.1%	-4.8	16.0	19.3%
Cc1cccc(CCNS(=O)(=O)c2cc3c(cc2C)NC(=O)CO3)c1	-17.4	17.4%	-1.9	-7.3	9.28µM*
CCOP(=O)(c1ccc(N(C)C)cc1)C(O)c1ccccc1 (stereo not given)	-82.9*	11.7µM*	-4.2	-12.3	.
COc1cc(/C=N/NC(=O)c2nnn(-c3nonc3N)c2C(C)C)ccc1OCc1ccc(F)cc1	2.2	?	-3.2	34.2	?
CCOP(=O)(c1ccccc1)C(O)c1ccc(F)cc1 (stereo not given)	7.6	-5.4%	-2.2	-4.7	7.38µM*
Cc1csc(NC(=O)CSc2nccn2Cc2ccco2)n1	2.5	23.6%	5.9	22.5	30.7%
CCOP(=O)(c1ccccc1)C(O)c1ccc([N+](=O)[O-])cc1 (stereo not given)	104.1	-12.8%	-1.5	.	362.2%
CC[C@H](C)[C@H](NC(=O)[C@H](CCC(=O)O)NC(=O)CNC(=O)[C@@H](NC(=O)[C@@H]1CCCN1C(=O)[C@@H](NC(=O)[C@@H]1CCCN1C(=O)[C@@H]1CCCN1C(=O)[C@H](CC(N)=O)NC(=O)[C@H](CC(N)=O)NC(=O)[C@@H](NC(=O)[C@H](CCSC)NC(=O)[C@H](Cc1c[nH]c2ccccc12)NC(=O)CNC(=O)[C@@H](NC(=O)[C@H](CCC(N)=O)NC(=O)[C@@H](N)CCC(=O)O)[C@@H](C)CC)[C@@H](C)O)[C@@H](C)CC)C(C)C)C(=O)O	.	.	-1.9	-4.9	.

Bioassay records deposited in PubChem by National Center for Advancing Translational Sciences (NCATS).
